Data as given in the supplement of paper PMC11732987, “Enantioselective OTUD7B fragment discovery through chemoproteomics screening and high-throughput optimisation” (Communications Chemistry, 2025).

Assays:
Assay in all cases: log2 ratio of Biotin-Ahx-Ub-VS probe labelling (fragment/DMSO); higher = less target engagement (more negative = stronger competition), active = hit call of the paper (q ≤ 0.05, log2 ratio ≤ -1)
Settings in all cases: compound concentration: 200 uM; treatment time: 3 h
USP42 = target: T1, USP42 (UniProt Q9H9J4)
T1 sequence (whole entry): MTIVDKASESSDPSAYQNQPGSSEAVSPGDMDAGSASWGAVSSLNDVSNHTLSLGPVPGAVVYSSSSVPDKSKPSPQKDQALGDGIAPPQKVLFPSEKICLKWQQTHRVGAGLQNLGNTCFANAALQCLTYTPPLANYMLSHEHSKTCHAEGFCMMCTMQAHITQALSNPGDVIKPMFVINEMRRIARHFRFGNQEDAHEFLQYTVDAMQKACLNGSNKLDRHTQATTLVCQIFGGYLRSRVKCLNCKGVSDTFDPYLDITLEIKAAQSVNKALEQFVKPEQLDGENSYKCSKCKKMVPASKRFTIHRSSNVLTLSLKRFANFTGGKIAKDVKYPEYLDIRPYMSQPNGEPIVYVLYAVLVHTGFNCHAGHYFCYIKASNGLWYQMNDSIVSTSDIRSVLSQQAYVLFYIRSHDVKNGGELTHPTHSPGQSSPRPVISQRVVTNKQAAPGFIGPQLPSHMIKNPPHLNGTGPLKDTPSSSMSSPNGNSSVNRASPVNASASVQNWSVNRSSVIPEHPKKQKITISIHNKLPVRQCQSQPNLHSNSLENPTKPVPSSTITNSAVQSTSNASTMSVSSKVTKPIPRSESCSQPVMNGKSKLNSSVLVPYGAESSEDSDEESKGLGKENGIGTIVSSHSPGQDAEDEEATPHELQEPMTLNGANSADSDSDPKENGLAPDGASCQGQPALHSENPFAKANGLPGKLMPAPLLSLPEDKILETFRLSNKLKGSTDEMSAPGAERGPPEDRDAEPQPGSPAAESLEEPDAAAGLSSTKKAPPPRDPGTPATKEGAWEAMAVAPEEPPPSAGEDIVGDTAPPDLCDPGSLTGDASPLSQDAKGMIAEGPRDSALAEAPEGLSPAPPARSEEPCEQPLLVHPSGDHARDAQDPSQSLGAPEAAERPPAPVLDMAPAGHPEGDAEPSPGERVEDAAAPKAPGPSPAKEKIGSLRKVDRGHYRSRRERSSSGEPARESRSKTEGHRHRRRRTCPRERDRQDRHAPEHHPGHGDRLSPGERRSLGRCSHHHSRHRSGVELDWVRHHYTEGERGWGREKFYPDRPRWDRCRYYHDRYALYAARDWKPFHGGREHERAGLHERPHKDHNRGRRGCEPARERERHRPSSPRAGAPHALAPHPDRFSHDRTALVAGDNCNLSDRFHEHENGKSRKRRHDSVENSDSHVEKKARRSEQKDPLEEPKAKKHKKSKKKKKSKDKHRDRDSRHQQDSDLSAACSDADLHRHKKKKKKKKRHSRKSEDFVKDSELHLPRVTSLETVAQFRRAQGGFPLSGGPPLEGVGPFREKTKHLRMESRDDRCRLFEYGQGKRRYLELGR
Outline: (§1)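 Using Biotin-Ahx-Ub-VS at 0.5 µM final for 1 h, DUBs were labelled in HEK293T lysate (495 µg per sample) that had first been treated in triplicate with fragment at 200 µM or vehicle for 3 h. NeutrAvidin enrichment, LysC and trypsin digestion and diaPASEF LC-MS/MS followed. Spectronaut label-free quantities were global-median-normalised. Values are average log2 fragment/vehicle ratios by unpaired t-test, using proteins with ≥2 unique peptides.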

USP46 = USP46 (UniProt P62068)
Outline: as §1

USP47 = target: T2, USP47 (UniProt Q96K76)
T2 sequence (whole entry): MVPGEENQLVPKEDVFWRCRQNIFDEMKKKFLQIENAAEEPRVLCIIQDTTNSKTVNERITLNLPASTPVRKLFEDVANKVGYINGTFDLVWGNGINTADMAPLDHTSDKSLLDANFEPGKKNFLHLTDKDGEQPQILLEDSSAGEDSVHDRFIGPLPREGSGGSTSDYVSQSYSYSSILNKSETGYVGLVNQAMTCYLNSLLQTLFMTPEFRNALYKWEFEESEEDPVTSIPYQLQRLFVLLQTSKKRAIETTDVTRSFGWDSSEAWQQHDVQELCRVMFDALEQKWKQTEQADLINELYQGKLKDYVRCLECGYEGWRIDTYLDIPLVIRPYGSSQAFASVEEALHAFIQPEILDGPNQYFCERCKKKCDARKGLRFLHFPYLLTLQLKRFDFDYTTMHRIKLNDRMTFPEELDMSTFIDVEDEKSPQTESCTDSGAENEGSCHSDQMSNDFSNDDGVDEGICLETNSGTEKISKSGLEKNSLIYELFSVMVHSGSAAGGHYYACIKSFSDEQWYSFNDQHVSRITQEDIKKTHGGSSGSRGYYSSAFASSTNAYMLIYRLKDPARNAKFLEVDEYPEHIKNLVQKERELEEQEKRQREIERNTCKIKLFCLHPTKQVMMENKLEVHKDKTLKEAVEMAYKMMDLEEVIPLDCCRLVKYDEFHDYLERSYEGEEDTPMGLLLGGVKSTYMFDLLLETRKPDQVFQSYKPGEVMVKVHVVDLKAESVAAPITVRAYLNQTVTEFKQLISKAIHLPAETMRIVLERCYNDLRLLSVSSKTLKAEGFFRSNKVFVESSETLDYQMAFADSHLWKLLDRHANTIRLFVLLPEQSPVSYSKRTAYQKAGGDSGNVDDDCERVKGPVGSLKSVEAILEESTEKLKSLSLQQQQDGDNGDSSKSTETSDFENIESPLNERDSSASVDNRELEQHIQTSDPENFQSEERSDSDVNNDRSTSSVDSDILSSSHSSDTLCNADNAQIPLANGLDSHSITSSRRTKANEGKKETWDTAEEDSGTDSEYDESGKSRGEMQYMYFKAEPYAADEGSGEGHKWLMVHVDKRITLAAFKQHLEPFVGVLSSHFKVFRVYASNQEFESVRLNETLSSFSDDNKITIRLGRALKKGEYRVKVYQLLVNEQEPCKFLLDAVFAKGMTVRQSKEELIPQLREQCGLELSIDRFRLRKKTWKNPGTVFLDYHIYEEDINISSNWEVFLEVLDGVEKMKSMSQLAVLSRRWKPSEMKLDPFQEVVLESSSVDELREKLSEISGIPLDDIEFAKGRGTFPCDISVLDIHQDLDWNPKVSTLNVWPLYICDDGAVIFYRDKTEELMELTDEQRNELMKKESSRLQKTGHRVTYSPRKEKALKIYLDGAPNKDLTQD
Outline: as §1

USP48 = target: T3, USP48 (UniProt Q86UV5)
T3 sequence (whole entry): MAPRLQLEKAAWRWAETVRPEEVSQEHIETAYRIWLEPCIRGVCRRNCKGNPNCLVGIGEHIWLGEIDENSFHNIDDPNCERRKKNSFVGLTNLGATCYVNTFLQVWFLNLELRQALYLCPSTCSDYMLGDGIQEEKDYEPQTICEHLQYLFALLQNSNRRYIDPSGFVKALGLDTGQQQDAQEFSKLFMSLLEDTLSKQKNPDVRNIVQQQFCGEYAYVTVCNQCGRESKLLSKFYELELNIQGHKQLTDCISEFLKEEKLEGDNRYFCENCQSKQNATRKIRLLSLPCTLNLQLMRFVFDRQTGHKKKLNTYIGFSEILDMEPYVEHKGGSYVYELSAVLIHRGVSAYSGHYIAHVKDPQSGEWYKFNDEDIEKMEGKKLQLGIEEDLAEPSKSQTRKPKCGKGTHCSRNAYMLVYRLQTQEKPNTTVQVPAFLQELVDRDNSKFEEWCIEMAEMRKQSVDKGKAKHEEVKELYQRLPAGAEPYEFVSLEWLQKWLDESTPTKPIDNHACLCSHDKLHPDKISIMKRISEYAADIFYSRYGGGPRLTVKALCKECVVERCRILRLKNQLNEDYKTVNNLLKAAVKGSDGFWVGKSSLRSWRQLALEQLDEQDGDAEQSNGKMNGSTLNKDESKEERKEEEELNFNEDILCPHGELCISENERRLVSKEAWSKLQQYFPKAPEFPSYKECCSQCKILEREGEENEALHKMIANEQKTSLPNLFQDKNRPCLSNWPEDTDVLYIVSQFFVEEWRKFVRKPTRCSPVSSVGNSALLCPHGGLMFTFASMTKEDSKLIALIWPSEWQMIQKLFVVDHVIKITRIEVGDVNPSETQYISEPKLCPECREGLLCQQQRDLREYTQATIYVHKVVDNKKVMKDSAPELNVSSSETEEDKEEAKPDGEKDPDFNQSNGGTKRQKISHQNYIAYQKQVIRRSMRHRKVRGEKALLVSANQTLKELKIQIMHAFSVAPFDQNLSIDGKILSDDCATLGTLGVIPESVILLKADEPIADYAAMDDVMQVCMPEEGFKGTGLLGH
Outline: as §1

USP5 = target: T4, USP5 (UniProt P45974)
T4 sequence (whole entry): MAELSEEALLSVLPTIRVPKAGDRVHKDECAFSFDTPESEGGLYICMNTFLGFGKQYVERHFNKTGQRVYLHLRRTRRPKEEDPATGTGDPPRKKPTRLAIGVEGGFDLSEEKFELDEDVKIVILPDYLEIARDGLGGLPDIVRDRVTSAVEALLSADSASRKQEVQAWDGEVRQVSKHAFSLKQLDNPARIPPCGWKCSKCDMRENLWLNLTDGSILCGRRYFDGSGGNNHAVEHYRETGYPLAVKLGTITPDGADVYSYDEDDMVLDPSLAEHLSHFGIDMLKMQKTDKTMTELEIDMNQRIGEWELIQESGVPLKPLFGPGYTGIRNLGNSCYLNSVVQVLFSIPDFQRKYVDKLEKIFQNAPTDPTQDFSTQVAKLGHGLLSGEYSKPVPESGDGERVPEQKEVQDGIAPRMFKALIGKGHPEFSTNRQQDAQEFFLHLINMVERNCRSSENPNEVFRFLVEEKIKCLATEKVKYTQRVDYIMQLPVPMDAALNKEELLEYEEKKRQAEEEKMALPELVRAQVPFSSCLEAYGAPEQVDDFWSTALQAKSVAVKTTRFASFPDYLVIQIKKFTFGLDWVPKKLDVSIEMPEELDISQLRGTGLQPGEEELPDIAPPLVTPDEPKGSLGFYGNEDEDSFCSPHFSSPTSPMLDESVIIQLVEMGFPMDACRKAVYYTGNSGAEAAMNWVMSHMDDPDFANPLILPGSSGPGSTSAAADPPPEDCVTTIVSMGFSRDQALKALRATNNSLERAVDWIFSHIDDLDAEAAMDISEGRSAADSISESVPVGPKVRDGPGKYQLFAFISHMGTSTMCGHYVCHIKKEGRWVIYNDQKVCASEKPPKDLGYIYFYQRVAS
Outline: as §1

USP54 = USP54 (UniProt Q70EL1)
Outline: as §1

USP7 = USP7 (UniProt Q93009)
Outline: as §1

USP8 = target: T5, USP8 (UniProt P40818)
T5 sequence (whole entry): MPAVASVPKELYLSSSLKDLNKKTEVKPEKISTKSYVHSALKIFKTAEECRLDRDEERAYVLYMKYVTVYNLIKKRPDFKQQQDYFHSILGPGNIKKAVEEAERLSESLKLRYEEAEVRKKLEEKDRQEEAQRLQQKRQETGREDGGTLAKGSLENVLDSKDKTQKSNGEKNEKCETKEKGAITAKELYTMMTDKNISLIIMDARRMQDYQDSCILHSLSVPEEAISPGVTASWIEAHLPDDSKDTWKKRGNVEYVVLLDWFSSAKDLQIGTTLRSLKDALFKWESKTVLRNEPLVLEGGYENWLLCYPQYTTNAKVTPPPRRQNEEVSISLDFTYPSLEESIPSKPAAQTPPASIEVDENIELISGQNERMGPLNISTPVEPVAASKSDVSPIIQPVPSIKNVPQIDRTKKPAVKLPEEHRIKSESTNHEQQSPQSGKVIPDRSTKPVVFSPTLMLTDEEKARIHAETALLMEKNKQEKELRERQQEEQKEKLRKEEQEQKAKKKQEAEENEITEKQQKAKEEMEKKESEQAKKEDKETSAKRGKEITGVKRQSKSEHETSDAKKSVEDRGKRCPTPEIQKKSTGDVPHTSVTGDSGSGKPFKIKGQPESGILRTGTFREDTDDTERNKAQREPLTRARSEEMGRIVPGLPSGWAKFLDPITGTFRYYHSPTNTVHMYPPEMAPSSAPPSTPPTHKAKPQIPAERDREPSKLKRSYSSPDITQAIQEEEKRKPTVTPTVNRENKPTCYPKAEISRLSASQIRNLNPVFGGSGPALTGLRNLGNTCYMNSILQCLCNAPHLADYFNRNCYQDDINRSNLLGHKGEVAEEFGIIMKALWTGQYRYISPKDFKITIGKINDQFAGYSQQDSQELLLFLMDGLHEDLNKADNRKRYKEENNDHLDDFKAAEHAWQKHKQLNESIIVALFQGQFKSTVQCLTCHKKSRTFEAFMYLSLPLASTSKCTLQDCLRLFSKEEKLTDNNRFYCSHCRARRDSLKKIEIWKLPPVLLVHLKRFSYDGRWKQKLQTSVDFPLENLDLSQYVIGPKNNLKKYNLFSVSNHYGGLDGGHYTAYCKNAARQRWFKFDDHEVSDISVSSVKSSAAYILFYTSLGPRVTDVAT
Outline: as §1

Measured: log2 ratio of Biotin-Ahx-Ub-VS probe labelling

Chain of USP54 (Q70EL1 whole entry): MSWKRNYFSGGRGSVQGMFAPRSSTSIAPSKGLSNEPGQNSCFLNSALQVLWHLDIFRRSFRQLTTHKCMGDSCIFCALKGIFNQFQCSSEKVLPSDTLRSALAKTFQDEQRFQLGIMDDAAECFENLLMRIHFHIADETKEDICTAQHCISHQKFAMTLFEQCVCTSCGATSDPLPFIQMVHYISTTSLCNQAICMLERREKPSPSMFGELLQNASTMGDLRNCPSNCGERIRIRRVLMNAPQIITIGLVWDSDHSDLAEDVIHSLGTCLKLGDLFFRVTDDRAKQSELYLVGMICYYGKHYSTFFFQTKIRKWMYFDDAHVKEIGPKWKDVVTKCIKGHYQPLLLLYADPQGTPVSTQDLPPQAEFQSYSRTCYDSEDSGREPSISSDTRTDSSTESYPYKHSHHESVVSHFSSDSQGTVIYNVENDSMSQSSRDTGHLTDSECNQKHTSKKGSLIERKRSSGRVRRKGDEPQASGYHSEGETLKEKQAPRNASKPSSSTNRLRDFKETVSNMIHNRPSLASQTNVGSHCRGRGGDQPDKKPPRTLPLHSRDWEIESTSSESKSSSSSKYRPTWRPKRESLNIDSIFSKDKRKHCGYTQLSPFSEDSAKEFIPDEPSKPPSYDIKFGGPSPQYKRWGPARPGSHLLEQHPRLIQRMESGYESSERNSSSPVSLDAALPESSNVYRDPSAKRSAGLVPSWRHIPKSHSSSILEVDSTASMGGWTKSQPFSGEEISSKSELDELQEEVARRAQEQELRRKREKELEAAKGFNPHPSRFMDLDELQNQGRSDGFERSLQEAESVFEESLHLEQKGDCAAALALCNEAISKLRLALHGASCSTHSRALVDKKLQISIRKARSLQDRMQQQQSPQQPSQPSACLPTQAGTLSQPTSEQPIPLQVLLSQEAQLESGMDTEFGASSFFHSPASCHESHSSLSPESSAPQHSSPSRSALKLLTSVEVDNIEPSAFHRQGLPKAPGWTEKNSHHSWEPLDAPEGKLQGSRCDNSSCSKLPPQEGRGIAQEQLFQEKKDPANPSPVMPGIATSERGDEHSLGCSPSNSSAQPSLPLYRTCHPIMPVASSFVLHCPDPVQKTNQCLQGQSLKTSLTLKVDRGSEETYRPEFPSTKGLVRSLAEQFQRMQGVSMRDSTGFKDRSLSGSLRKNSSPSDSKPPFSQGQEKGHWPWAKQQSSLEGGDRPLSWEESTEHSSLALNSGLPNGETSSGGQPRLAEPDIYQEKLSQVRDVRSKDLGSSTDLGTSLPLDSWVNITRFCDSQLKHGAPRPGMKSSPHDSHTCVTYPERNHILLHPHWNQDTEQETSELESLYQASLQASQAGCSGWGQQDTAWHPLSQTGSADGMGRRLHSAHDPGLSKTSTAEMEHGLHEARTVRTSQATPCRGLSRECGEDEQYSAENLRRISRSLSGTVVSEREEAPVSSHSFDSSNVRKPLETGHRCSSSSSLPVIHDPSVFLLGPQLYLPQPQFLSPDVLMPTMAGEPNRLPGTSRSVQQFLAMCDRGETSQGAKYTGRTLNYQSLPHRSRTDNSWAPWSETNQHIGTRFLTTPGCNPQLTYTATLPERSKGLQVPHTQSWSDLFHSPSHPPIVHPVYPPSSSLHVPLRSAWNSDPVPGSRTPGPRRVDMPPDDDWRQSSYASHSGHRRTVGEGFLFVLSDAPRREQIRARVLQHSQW
Chain of USP7 (Q93009 whole entry, looked up): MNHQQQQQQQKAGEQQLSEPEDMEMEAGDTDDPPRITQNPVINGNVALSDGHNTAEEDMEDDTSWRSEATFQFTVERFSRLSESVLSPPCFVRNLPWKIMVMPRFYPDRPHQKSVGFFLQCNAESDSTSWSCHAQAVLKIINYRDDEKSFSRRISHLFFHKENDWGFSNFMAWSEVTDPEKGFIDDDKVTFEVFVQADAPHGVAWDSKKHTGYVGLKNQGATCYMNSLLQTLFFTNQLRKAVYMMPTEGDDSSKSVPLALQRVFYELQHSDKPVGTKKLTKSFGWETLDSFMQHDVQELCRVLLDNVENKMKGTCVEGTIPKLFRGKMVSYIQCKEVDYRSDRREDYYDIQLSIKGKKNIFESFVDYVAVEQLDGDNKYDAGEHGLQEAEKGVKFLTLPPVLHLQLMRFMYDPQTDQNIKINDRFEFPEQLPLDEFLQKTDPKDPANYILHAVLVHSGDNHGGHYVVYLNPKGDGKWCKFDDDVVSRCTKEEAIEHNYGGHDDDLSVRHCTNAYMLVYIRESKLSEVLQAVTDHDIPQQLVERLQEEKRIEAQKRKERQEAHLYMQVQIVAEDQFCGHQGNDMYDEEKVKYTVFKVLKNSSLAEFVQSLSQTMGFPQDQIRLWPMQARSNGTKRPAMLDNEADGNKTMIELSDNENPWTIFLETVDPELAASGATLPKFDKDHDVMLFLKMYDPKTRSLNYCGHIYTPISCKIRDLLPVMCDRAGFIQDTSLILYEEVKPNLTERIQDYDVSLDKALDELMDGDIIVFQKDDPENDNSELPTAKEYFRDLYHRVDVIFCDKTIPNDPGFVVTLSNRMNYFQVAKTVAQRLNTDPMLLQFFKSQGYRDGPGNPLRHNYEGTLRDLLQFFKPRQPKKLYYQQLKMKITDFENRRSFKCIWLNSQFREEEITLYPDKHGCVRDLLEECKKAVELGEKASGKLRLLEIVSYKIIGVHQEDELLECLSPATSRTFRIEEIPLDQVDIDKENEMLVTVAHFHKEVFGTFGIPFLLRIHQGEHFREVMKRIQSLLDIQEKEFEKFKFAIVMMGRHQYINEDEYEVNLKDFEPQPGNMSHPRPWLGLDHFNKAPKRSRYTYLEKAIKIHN
Chain of USP46 (P62068 whole entry): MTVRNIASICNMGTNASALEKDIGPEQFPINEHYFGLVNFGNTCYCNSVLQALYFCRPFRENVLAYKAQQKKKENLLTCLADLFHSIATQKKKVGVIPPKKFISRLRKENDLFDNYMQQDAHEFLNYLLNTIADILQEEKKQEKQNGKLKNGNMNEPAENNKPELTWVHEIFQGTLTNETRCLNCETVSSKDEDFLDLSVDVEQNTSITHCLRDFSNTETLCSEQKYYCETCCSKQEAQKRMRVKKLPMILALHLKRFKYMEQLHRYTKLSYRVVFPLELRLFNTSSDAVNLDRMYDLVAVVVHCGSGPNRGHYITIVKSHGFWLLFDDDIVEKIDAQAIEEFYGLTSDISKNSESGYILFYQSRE

Cc1nc(CNC(=O)CCl)c2ccccn12.Cl
inactive: USP42 0.298 | USP46 0.0871 | USP47 -0.0462 | USP48 0.164 | USP5 0.133 | USP54 -0.0547 | USP7 -0.157 | USP8 -0.312
